From PubChem BioAssay (NCATS) come the findings set out here.

Records with an inconclusive call do not appear. The source made the active and inactive calls. Calls come from the whole dose curve; as a rule, active = well fitted inhibition curve with a large enough effect; inconclusive = small, poorly fitted or top-dose-only effect; inactive = no such curve, though single readings can be large or run the other way.
% is set by controls: 0 for no effect and ±100 for the full control effect.

This test is described as follows: Primary qHTS for small molecule stabilizers of the endoplasmic reticulum resident proteome: Secreted ER Calcium Modulated Protein (SERCaMP) assay (AID 1508630). The settings on record: SH-SY5Y GLuc-SERCaMP (Gaussia luciferase released on ER calcium loss) secretion, thapsigargin, luminescence; series mostly up to 38.4 µM; activity change, negative = inhibition: at the top concentration. The text has this:
Assay Provider: Brandon K. Harvey Ph.D.
National Institute on Drug Abuse, National Institutes of Health, Baltimore, MD
Endoplasmic reticulum (ER) dysregulation is associated with human pathologies including neurodegenerative, cardiovascular, muscular, and diabetic conditions. Maintenance of ER calcium is critical for functions of the ER and its depletion can lead to loss of ER resident proteins, in a process termed exodosis. Therapeutic compounds capable of attenuating the redistribution of ER proteins under pathological conditions may slow or stop disease progression. To identify such compounds, we performed a quantitative high-throughput screen (qHTS) using the SERCaMP assay, which monitors secretion of ER resident proteins triggered by calcium depletion.
SERCaMP was initially developed as a reporter of ER calcium homeostasis using a Gaussia luciferase with a modified signal peptide and carboxy-terminus (GLuc-SERCaMP), modifications that confer secretion of the reporter in response to ER calcium depletion (Henderson et al., 2014). The assay was used to screen 9,501 compounds, including a collection of drugs approved by the FDA (US), EMA (EU), NHI (Japan), and HC (Canada) regulatory agencies (Huang et al., 2011). Since the SERCaMP reporter reflects the exodosis phenomenon (Trychta et al., 2018a), compounds identified in the screen have the potential to prevent exodosis by different mechanisms such as stabilizing ER calcium or augmenting ERS retrieval.
1. Henderson, M.J., Wires, E.S., Trychta, K.A., Richie, C.T., and Harvey, B.K. (2014). SERCaMP: a carboxy-terminal protein modification that enables monitoring of ER calcium homeostasis. Mol Biol Cell 25, 2828-2839.
2. Huang, R., Southall, N., Wang, Y., Yasgar, A., Shinn, P., Jadhav, A., Nguyen, D.T., and Austin, C.P. (2011). The NCGC pharmaceutical collection: a comprehensive resource of clinically approved drugs enabling repurposing and chemical genomics. Sci Transl Med 3, 80ps16.
3. Trychta, K.A., Back, S., Henderson, M.J., and Harvey, B.K. (2018a). KDEL Receptors Are Differentially Regulated to Maintain the ER Proteome under Calcium Deficiency. Cell Rep 25, 1829-1840 e1826.
SEQUENCE No. (1, 2, 3, etc.); […] (e.g., Cells, Incubation, Reagent, etc.); VALUE and DESCRIPTION.
1; Reagent; 5 uL; 1000 SH-SY5Y cells per wells
3; Compound; 23 nL; Control inhibitor / compound library
5; Reagent; 100 nM; Thapsigargin
7; Reagent; 1 uL; 0.5x coelenterazine
8; Detection; Luminescence; ViewLux imaging system
NOTES (numbers refer to sequence above)
1; SH-SY5Y human neuroblastoma cells stably expressing GLuc-SERCaMP (SH-SY5Y-GLuc-ASARTDL) cells were seeded in 1,536 well white tissue culture treated plates (Corning, Cat# 7464) in DMEM-high glucose-sodium pyruvate (ThermoFisher Scientific, Cat #10569) supplemented with 10% bovine growth serum (Hyclone), 10 U/ml penicillin (Gibco), 10 ug/ml streptomycin (Gibco), and 20 mM HEPES.
2; Assay plates were incubated for 5 hour at 37C in a humidified incubator containing 5% CO2.
3; qHTS libraries (23 nl, final concentrations of 1.53 uM, 7.67 uM, 38.3 uM) or controls (neutral control: DMSO, positive control: dantrolene) were added using a Kalypsis pin-tool Robotic System equipped with 1536 pinheads.
4; Cells were then incubated for 16 hours at 37C, 5% CO2.
5; Thapsigargin was added at 100 nM to deplete ER calcium stores.
6; Cells were incubated for 4 hour (37 °C, 5% CO2)
7; Gaussia luciferase in the medium was measured by adding 1 ul of 0.5x coelenterazine (final concentration 0.07x) prepared in Gaussia Luciferase Glow Assay Buffer (Pierce), without addition of the Cell Lysis Buffer Reagent.
8; Luminescence was measured using a ViewLux […] CCD imaging system (Perkin Elmer) equipped with clear filters. […] The same controls were also used for the calculation of the Z' factor, a measure of assay quality control, as previously described (Zhang et al., 1999). […]
As to `CCOC(=O)O[C@]1(C(=O)OCCl)CC[C@@H]2[C@H]3CCC4=CC(=O)C=C[C@]4(C)[C@@H]3[C@@H](O)C[C@@]21C`, the “activity change, negative = inhibition” value was 19.9% (inactive).
In the case of `OC[C@@H](O)[C@H](O)[C@H](O)[C@@H](O)CO`, the Potency result is “inactive”.
With `CCc1ccc(OCc2ccccc2C(=O)Nc2ccc3nc(C)cc(N)c3c2)cc1`, the “activity change, negative = inhibition” value was 264% (inactive).
Consider `CC(C)(Cc1ccc2ccccc2c1)NC[C@@H](O)COc1cccc(Cl)c1C#N`, for which the “activity change, negative = inhibition” value is 477% (inactive).
On the same count and under the same terms, under `C=C1C(=O)[C@@]23C(CC[C@@H]1[C@H]2O)[C@@]12CO[C@]3(O)[C@@H](O)[C@@H]1C(C)(C)CC[C@@H]2O` (stereo not given in full) stands 103% (inactive); under `CC(C)[C@H](CO)Nc1nc(Nc2ccc(C(=O)O)c(Cl)c2)c2ncn(C(C)C)c2n1`, -0.563% (inactive); under `CCC(CC)[C@H](NC(C)=O)[C@@H]1[C@H](O)[C@@H](C(=O)O)C[C@@H]1N=C(N)N`, 0% (inactive).
The same measure, in the same setting: under `C[C@]12CCC3c4ccc(O)cc4CCC3C1CCC2=O` (stereo not given in full) stands 24% (inactive).
On to `NCCS`, for which the Potency entry was “inactive”.
Take `CC(=O)c1ccc(S(=O)(=O)NC(=O)NC2CCCCC2)cc1`: the Potency result is “inactive”.
Regarding `NC(=O)[C@@H](CCC(F)(F)F)N(Cc1ccc(-c2ncon2)cc1F)S(=O)(=O)c1ccc(Cl)cc1`, the “activity change, negative = inhibition” value was 0% (inactive).
Same read-out and setting: with `Nc1ncnc2ccccc12` the figure was 0% (inactive).
The same measure, in the same setting: under `CC1(C)O[C@H]2C[C@@H]3[C@H]4CCC5=CC(=O)C=C[C@]5(C)[C@@]4(F)[C@@H](O)C[C@]3(C)[C@]2(C(=O)CO)O1` stands 97.7% (inactive); under `COc1ccc2c(Oc3ccc(NC(=O)c4c(C)n(CC(C)(C)O)n(-c5ccccc5)c4=O)cc3F)ccnc2c1`, -31.9% (inactive); under `O=C(Nc1cccc(Br)c1)c1cccc(S(=O)(=O)N2CCCCCC2)c1`, 113% (inactive).
Still for that read-out and setting: with `Cn1c(N2CCCCS2(=O)=O)nc(C(=O)NCc2ccc(F)cc2)c(O)c1=O` the figure was 117% (inactive); with `O=C1Nc2ccc(Cl)cc2C(C#CC2CC2)(C(F)(F)F)O1` (stereo not given), 60.8% (inactive).
For `O=C(O)c1ccc(-c2cc3cccnc3c(-c3ccc4nonc4c3)n2)cc1`, the “activity change, negative = inhibition” value is 0% (inactive).
For `CCN(CC)C(=O)c1ccc(O)c(OC)c1`, the Potency result was “inactive”.
As to `CCc1ccc(C=C2SC(=S)NC2=O)cc1`, the “activity change, negative = inhibition” value was 12.5% (inactive).
As for `O=c1c(O)c(-c2ccc(O)cc2)oc2cc(O)cc(O)c12`, the “activity change, negative = inhibition” value was 157% (inactive).
The same measure, in the same setting: with `O=C(O)c1cc(O)c2c(c1)C(=O)c1cccc(O)c1C2=O` the figure was -24.5% [at 76.3 µM] (inactive).
With `CC(C)OC(=O)C(C)(C)Oc1ccc(C(=O)c2ccc(Cl)cc2)cc1`, the Potency entry was “inactive”.
On the same count and under the same terms, under `CCCCC1C(=O)N(c2ccccc2)N(c2ccccc2)C1=O` stands “inactive”.
With `CC(C)(C(=O)NCC(F)(F)C(F)(F)F)C(=O)N[C@@H]1C(=O)Nc2ccccc2-c2ccccc21`, the “activity change, negative = inhibition” value is 0% (inactive).
In the case of `O=C1NCC2(CCN(CCc3ccccc3)CC2)O1`, the Potency entry was “inactive”.
As for `C[C@H]1[C@H](NC(=O)C(=NOC(C)(C)C(=O)O)c2csc(N)n2)C(=O)N1S(=O)(=O)O`, the “activity change, negative = inhibition” value is -16.5% (inactive).
For the compound `CC(C)(C)Cn1c(N)nc2ccc(-c3[nH]c(C(C)(C)C)nc3-c3ccc(F)cc3)nc21`, the “activity change, negative = inhibition” value was 102% (inactive).
On the same count and under the same terms, under `O=c1c(-c2ccc(O)cc2)coc2cc(O[C@@H]3O[C@H](CO)[C@H](O)[C@H](O)[C@H]3O)ccc12` stands -5.22% (inactive); under `COc1ccc(-c2oc3c(CC=C(C)C)c(OC4O[C@H](CO)[C@@H](O)[C@H](O)[C@@H]4O)cc(O)c3c(=O)c2OC2O[C@@H](C)[C@H](O)[C@@H](O)[C@@H]2O)cc1` (stereo not given in full), 53.6% (inactive).
With `CN(C)Cc1ccc(-c2nc3cccc4c3n2CCNC4=O)cc1`, the “activity change, negative = inhibition” value is 96.7% (inactive).
The same measure, in the same setting: with `Nc1ncnc2c1ncn2[C@@H]1O[C@H](CO)C[C@@H]1O` the figure was -37.3% (inactive).
For `CC(=O)O[C@]1(C(C)=O)CC[C@H]2[C@@H]3C=C(Cl)C4=CC(=O)[C@@H]5C[C@@H]5[C@]4(C)[C@H]3CC[C@@]21C`, the Potency result was “inactive”.
On to `NC(CO)(CO)CCc1ccc(Sc2cccc(OCc3ccccc3)c2)cc1Cl`, for which the “activity change, negative = inhibition” value is 317% (inactive).
Still for that read-out and setting: under `N[C@@]1(C(=O)O)CS(=O)(=O)[C@H]2[C@H](C(=O)O)[C@H]21` stands 0% (inactive); under `Cc1ccc(/C=N/NC(=O)c2ccccc2Oc2ccccc2)o1`, 19.6% (inactive); under `CC=CCC=CCCC(=O)[C@H]1O[C@@H]1C(N)=O`, 2.98% (inactive).
`COc1cc(Nc2ncc(F)c(Nc3ccc4c(n3)NC(=O)C(C)(C)O4)n2)cc(OC)c1OC`: the “activity change, negative = inhibition” value was -0.513% (inactive).
Regarding `O=C1NC(=O)C(=Cc2ccc3c(c2)OC(F)(F)O3)S1`, the “activity change, negative = inhibition” value is 131% (inactive).
Same read-out and setting: under `CC(=O)CCCCn1c(=O)c2c(ncn2C)n(C)c1=O` stands 7.66% (inactive).
